pAkt inh – HTS Assay for Inhibitors of Akt Phophorylation: Primary Screen. 0.32% of 360,000 active. activity change, % for hits at 50 µM. Neuro2A IGF-stimulated pAkt S473 HTRF, 20 min; active compounds read low; in the data active means activity change below about -80%; inconclusive means mostly about -51% to -80%; further: on the % scale 0 is the no-effect control and ±100 the full control effect
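Neuro2A cells in DMEM with 0.5% FBS, overnight at 37 deg C, given compound at single 50 µM final, then IGF (6 nM final) for 20 min at 37 deg C. Lysed; phospho-Akt Ser473 by HTRF after 24 h, 665/615 ratio.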
CCT chaperon mod – High-Throughput Screening for Modulators of Cytosolic Chaperonin Activity; purified chaperonin ATPase assay, HTRF ADP detection, 30 min; activity change, % (test concentration not listed), hits read low; 0.3% of 360,000 active; in the data active means activity change below about -30%; further: on the % scale 0 is the no-effect control and ±100 the full control effect
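TRiC (40 or 20 nM final, by batch activity) in 30 mM Tris pH 7.4, 100 mM KCl, 5 mM MgCl2, 1 mM DTT was treated with compound at 76 uM single dose, then 10 uM ATP, 30 min at 37 °C. ADP was read by HTRF Transcreener.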
BRCA1 expr act – qHTS Assay to Identify Small Molecule Activators of BRCA1 Expression | 1.1% of 380,000 active | MCF7-BRCA1-FFLuc reporter, luminescence, 48 h; response scale: scaled: vehicle 0%, 10 µM genistein 100% | Potency, µM (top dose mostly 46.1 µM), without a hit: at the top dose activation, most hits filed as activators; further: potency means the concentration at half of the fitted maximal effect; nearly all actives have a fitted effect of over 80% in size
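Quantitative HTS in MCF7 cells stably reporting BRCA1 expression via firefly luciferase. Compound treatment lasts 48 h at 37 °C in phenol-red free MEM. Activation is expressed relative to genistein at 10 microM and DMSO.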
MmCpn inh – Inhibitors of TCP-1 ring complex (TRiC) of Methanococcus maripaludis (MmCpn): qHTS | Chaperonin Mm-Cpn (Methanococcus maripaludis) | purified Mm-Cpn ATPase, ADP Transcreener TR-FRET | Potency, µM (titrated, usually from 76.9 µM), for the others: at the highest dose activity, negative = inhibition, actives largely listed as inhibitors | 0.031% of 330,000 active | AID 504842, 2011; further: potency means the concentration at half of the fitted maximal effect; on the % scale 0 is the no-effect control and ±100 the full control effect; nearly all actives have a fitted effect of over 80% in size
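Quantitative HTS used 25 nM Mm-CPN and 10 uM ATP in magnesium/KCl Tris buffer, pH 7.4, with 1 mM DTT. Hydrolysis ran 30 min at 37°C; ADP was read by HTRF.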
A-T KAP1 phos – qHTS Assay for Identifying a Potential Treatment of Ataxia-Telangiectasia | F2112 A-T fibroblasts, KAP-1 phosphorylation AlphaLISA; neocarzinostatin DNA damage 30 min before lysis | AID 485349, 2010 | Potency, µM (top dose mostly 57.5 µM), without a hit: at the highest dose activation, hits mostly activators | 0.19% of 320,000 active; further: potency means the concentration at half of the fitted maximal effect; % of control where 0% means no effect; nearly all actives have a fitted effect of over 45% in size
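hTERT-immortalized A-T patient fibroblasts (F2112), 500 cells/well in OPTI-MEM, 1% FBS, got compounds for 60 min, then NCS for 30 min at 37C. Lysates were then assayed for phospho-KAP-1 by AlphaLISA (anti-pKAP1 donor, anti-KAP1 acceptor beads), 6 hr at 25C.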
* hit, by the source's call; i = inactive; ? = inconclusive; nt = no result given. Only some compounds are listed: those with a hit (about 1.8% of all), similar ones and a draw of the others. Unless noted, the call rests on the fitted dose curve; in most records, active means well fitted curve in the direction sought with a large enough effect; inconclusive means small, poorly fitted or top-dose-only effect, or another doubt; inactive means no such curve, though single readings can be large; an effect the other way counts as inactive or inconclusive.

SMILES	pAkt inh	CCT chaperon mod	BRCA1 expr act	MmCpn inh	A-T KAP1 phos
COCCN(C(=O)COC(=O)Cc1coc2cc3c(cc12)CCC3)c1c(N)n(Cc2ccccc2)c(=O)[nH]c1=O	i	-2.5	-15.7%	-0.7%	-1.7%
CCSc1ccc(-c2ccc(C)cc2)nn1	i	2.2	2.51µM*	0.7%	1.1%
O=c1[nH]cnc2cc(-c3ccccc3)sc12	i	-0.3	2.82µM*	-4.5%	-7.5%
COCCNc1oc(-c2ccc(C)cc2)nc1C#N	i	1.7	?	-2.9%	2.3%
CCOc1ccccc1NC(=O)N1C2CCCC1CC(NC(=O)C1CC1)C2 (stereo not given)	-87.9%*	-2.5	-35.6%	?	4.2%
O=C(NCc1ccccc1)C12CC3CC(CC(C3)C1)C2	i	-0.9	10.8%	2.7%	nt
CCn1nc(C)c(/C=N/NC(=O)Cn2cncn2)c1C	i	-1.9	0.0%	1.5%	3.16µM*
Cc1ccc(-c2nc(C#N)c(NCCc3ccccn3)o2)cc1	i	-4.3	3.55µM*	1.3%	5.6%
CCCN1CNC(=S)N(c2ccccc2OC)C1	i	0.9	-1.3%	1.0%	-2.5%
CC(O)(c1cccc(F)c1)c1nc(-c2ccncc2)cs1 (stereo not given)	i	-30.9*	-13.6%	nt	nt
Cc1cccc(/C=C(\c2nc3ccccc3[nH]2)S(=O)(=O)c2ccccc2)c1	i	1.3	-85.7%	-3.5%	35.5µM*
Cc1nc2c(c(=O)n1CCC1=CCCCC1)c1nc3ccccc3nc1n2/N=C/c1ccccc1	i	1.8	13.5%	-21.0%	-1.4%
Cc1ccc(CNC(=O)CCS(=O)(=O)c2ccc(Br)cc2)cc1	i	2.5	1.7%	0.8%	1.5%
O=C(CCS(=O)(=O)c1ccc(Br)cc1)NCc1ccc(F)cc1	nt	-79.8*	1.7%	0.0%	16.3%
O=C1c2ccccc2NC(c2ccccc2OCc2ccccc2)N1Cc1ccco1 (stereo not given)	nt	nt	9.0%	nt	nt
Cc1ccc(CN(Cc2cc3cc(C)ccc3[nH]c2=O)Cc2nnnn2Cc2ccccc2)cc1	nt	nt	11.1%	nt	nt
CCCCCCn1c(C)nc2c(c1=O)c1nc3ccccc3nc1n2/N=C/c1ccco1	-108.1%*	0.4	-22.0%	-0.5%	-4.2%
O=C1CC(c2ccco2)Cc2[nH]c(=O)c(C(=O)Nc3ccccc3)cc21 (stereo not given)	nt	nt	-8.1%	nt	nt
CCN(C(=O)CSc1nc(N)cc(N)n1)C1CCS(=O)(=O)C1 (stereo not given)	i	0.1	1.0%	1.0%	12.2%
O=C(Nc1ccc(Cl)cc1Cl)c1csc(-c2cccnc2)n1	i	1.3	-45.8%	?	39.8µM*
Cc1cccc(C2=NN(c3ccc(Br)cc3)[C@@H](C(=O)N3CCOC3=O)[C@@H]2c2ccc(F)cc2)c1	i	-0.7	-42.9%	-21.9%	17.8µM*
O=C(CSc1ccc(-c2cccs2)nn1)Nc1ccccc1	i	1.7	-8.1%	-5.2%	4.4%
O=C(Nc1ccc([N+](=O)[O-])cc1Cl)c1cc(Cl)cc(Cl)c1O	nt	nt	-14.9%	nt	nt
COc1ccc(OC)c(CCNC(=O)c2cc3c(-c4ccccc4F)nn(C)c3s2)c1	nt	nt	-69.7%	nt	nt
O=C(NCc1ccccc1)c1csc(-c2cccnc2)n1	i	3.5	32.0%	-5.7%	2.2%
SMILES	pAkt inh	CCT chaperon mod	BRCA1 expr act	MmCpn inh	A-T KAP1 phos
COc1ccccc1CNC(=O)CSCc1cnn(-c2ccccc2)c1-n1cccc1	i	0.7	-13.9%	-9.8%	-1.4%
COc1ccc(C#Cc2c[nH]c(=O)c3cncnc23)cc1OC	nt	nt	23.2%	nt	nt
O=C(CNC(=O)c1ccc([N+](=O)[O-])cc1)c1ccccc1	i	-1.3	6.31µM*	-2.5%	-1.9%
Cc1nn(CCOc2ccccc2)c(=O)n1-c1c(F)cccc1F	i	0.2	5.62µM*	0.5%	1.9%
CNC(=O)c1ccc(-c2nc(-c3ccccc3)cs2)cc1	i	-45.1*	2.51µM*	1.4%	-2.8%
COc1cc2c(=O)n(CCC(=O)NCC3CCCO3)c(=O)n(CC(=O)Nc3ccc(F)cc3)c2cc1OC (stereo not given)	i	-1.2	-3.1%	-2.9%	4.2%
O=C(CSc1ccc(-c2cccs2)nn1)c1cccs1	i	-3.4	11.2µM*	-7.8%	2.7%
Oc1ccc(/C=N/NC(=S)N/N=C/c2ccc(O)cc2)cc1	i	-2.4	8.91µM*	-13.0%	10.1%
N#CC1=C(N)OC2=C(C(=O)CCC2)C1C1C=CCCC1 (stereo not given)	-109.7%*	-2.8	12.4%	1.3%	-3.7%
